Experimental data as given in PubChem BioAssay (EPA / NIEHS).
Activity calls are given as the source filed them. How the source made its calls: active means hit-call score of the fitted dose curve at least 0.9, where 1 is the maximum; inactive means score below 0.9.

Each compound was assayed on urokinase plasminogen activator (uPA), PLAU (gene 5328) (assay: BSK_BE3C_uPA: BioMAP Diversity Plus: BE3C Assay for urokinase plasminogen activator (uPA) Biomarker Activity (AID 2283038)). Details: primary human bronchial epithelial cells; actives raise or lower the signal.
Method: BSK_BE3C is a cell-based, multiplexed-readout assay that uses bronchial epithelial cell, a human lung primary cell, with measurements taken at 24 hours after chemical dosing in a 96-well plate.BSK_BE3CA is an assay component measured in the BSK_BE3C assay. It measures uPA antibody related to regulation of gene expression using ELISA technology.Data from the assay component BSK_BE3CA was analyzed into 1 assay endpoint. This assay endpoint, BSK_BE3CA, was analyzed with bidirectional fitting relative to DMSO as the negative control and baseline of activity. Using a type of binding reporter, gain or loss-of-signal activity can be used to understand changes in the signaling as they relate to the gene PLAU. Furthermore, this assay endpoint can be referred to as a primary readout, because this assay has produced multiple assay endpoints where this one serves a signaling function. To generalize the intended target to other relatable targets, this assay endpoint is annotated to the protease intended target family, where the subfamily is serine protease.
The levels of cell surface (or secreted, indicated by the prefix "s") biomarker endpoints were measured by ELISA. Overt cytotoxicity to cells in confluent adherent cultures (all systems other than the BT system) was assessed by measuring total protein levels using sulforhodamine B (SRB) staining in parallel cultures at the time of biomarker measurements, indicated as SRB endpoints. For proliferation assays for adherent cell types, individual cell types are cultured at sub-confluence and relative cell numbers quantified by SRB staining at time points optimized for each system (48 h: 3C and CASM3C systems; 72 h: BT and HDF3CGF systems; 96 h: SAg system). SRB was performed by staining cells with 0.1% SRB after fixation with 10% TCA and reading wells at 560 nm.Viability and proliferation of PBMC (T cells) was quantified by Alamar Blue reduction for the SAg and BT systems. For PBMC viability (referred to as PBMC Cytotoxicity within the assay endpoint names), cells were plated (75,000/well in a 96-well plate) and then chemical samples added for 1 h before addition of activators, SEB and TSST-1 (20 ng/mL final concentration each). Cells were incubated for 90 h. Then, Alamar Blue (20 uL/well) (Invitrogen, Cat DAL1100) was added for 6 h, and the plates were read with a fluorescence microplate reader at 546/580 nm (excitation/emission). For PBMC proliferation, cells were plated and activated as above but incubated for only 16 h prior to addition of Alamar Blue. Plates were read after 6 h.

| SMILES | AC50 | outcome |
| --- | --- | --- |
| CN(C)c1ccc(C(=C2C=CC(=[N+](C)C)C=C2)c2ccc(N(C)C)cc2)cc1 | 1.97 µM (active) |  |
| Oc1ccccc1 |  | inactive |
| CN(C[C@@H](CC[N+]12CCC(C3CCCCC3)(CC1)CC2)c1ccc(Cl)c(Cl)c1)C(=O)c1cc(C(F)(F)F)cc(C(F)(F)F)c1 | 16.6 µM (active) |  |
| CO[C@H]1/C=C/O[C@@]2(C)Oc3c(C)c(O)c4c(O)c(c(/C=N/N5CCN(C)CC5)c(O)c4c3C2=O)NC(=O)/C(C)=C\C=C\[C@H](C)[C@H](O)[C@@H](C)[C@@H](O)[C@@H](C)[C@H](OC(C)=O)[C@@H]1C |  | inactive |
| CC/C(=C(/CC)c1ccc(O)cc1)c1ccc(O)cc1 | 33.6 µM (active) |  |
| CC[C@H](NC(=O)c1cc(F)ccc1NS(=O)(=O)c1cccc2cccnc12)c1ccccc1 |  | inactive |
| COc1cccc([C@H](O)C2CCN(CCc3ccc(F)cc3)CC2)c1OC |  | inactive |
| Cc1ncc(CO)c(CO)c1O |  | inactive |
| Cc1c2ccccc2c(C)c2c1ccc1ccccc12 |  | inactive |
| O=C(O)c1ccccc1-n1cc(C(=O)O)c(=O)c2cc(Nc3c(F)cc(F)cc3Cl)c(Cl)cc21 |  | inactive |
| COCC(C)OCC(C)OCC(C)O (stereo not given) |  | inactive |
| Cc1ccc(C(C)C)cc1 |  | inactive |
| Cc1oc2c(NC(=O)c3c(Cl)cccc3Cl)cccc2c1C(C)(C)O |  | inactive |
| C[C@]12CC[C@@H]3c4ccc(O)cc4CC[C@H]3[C@@H]1CC[C@H]2O |  | inactive |
| Cc1occc1C(=O)Nc1ccc(C(=O)N2CCC(F)(F)/C(=C\C(=O)N3CCC(N4CCCCC4)CC3)c3ccccc32)cc1 |  | inactive |
| O=CCCCC=O |  | inactive |
| O=C(O)Cn1c(=O)n(Cc2ccc(Br)cc2F)c(=O)c2ccc(Cl)cc21 |  | inactive |
| CCCCOC(=O)c1ccc(O)cc1 |  | inactive |
| CC1(C)NC(=O)N(c2ccc([N+](=O)[O-])c(C(F)(F)F)c2)C1=O |  | inactive |
| CCCCCCCC[Si](OCC)(OCC)OCC |  | inactive |

| SMILES | AC50 | outcome |
| --- | --- | --- |
| CC1=CC(=O)/C(=C(/C)O)C(=O)O1 |  | inactive |
| NCc1cccc(C2CCN(C(=O)c3ccc(C#Cc4ccccc4F)o3)CC2)c1 | 7.93 µM (active) |  |
| O=C1CCC(C2CCCCC2)CC1 |  | inactive |
| CCN(Cc1cccnc1)C(=O)c1cccc(Cl)c1[C@]1(C)C(=O)N(Cc2ccc(OC)cc2OC)c2ccc(Cl)cc21 | 5.67 µM (active) |  |
| CC(C)(C)c1cc(/C=C2\SC(N)=NC2=O)cc(C(C)(C)C)c1O | 3.97 µM (active) |  |
| CCOC(=O)O[C@H](C)OC(=O)c1ccc2c(c1)cc(C(=O)NC1CCN(C(C)C)CC1)n2Cc1cc(-c2ccc(Cl)s2)on1 | 9.63 µM (active) |  |
| O=C=NCCCCCCN=C=O |  | inactive |
| c1ccc2n[nH]nc2c1 |  | inactive |
| Cc1cc2c(cc1C(F)(F)F)N(C(=O)Nc1ccc(Oc3cccnc3C)nc1)CC2 | 11.7 µM (active) |  |
| O=C(Nc1ccc(Cl)cc1)Nc1ccc(Cl)c(Cl)c1 |  | inactive |
| COc1cc(C(=O)NC2CCN(C)CC2)ccc1Nc1ncc2c(n1)N(C1CCCC1)CC(F)(F)C(=O)N2C | 12.6 µM (active) |  |
| CC[C@@H]1C[C@H](N(Cc2cc(C(F)(F)F)cc(C(F)(F)F)c2)C(C)=O)c2cc(C(F)(F)F)ccc2N1C(=O)OC(C)C |  | inactive |
| CC(C)(c1cc(Br)c(O)c(Br)c1)c1cc(Br)c(O)c(Br)c1 | 9.34 µM (active) |  |
| CN(C)C(=O)C1(N2CCCCC2)CCN(CC[C@@]2(c3ccc(Cl)c(Cl)c3)CN(C(=O)c3ccccc3)CCO2)CC1 | 17.7 µM (active) |  |
| O=c1c(-c2ccc(O)cc2)coc2cc(O)cc(O)c12 |  | inactive |
| CN1C(=O)CC[C@H]1c1cccnc1 |  | inactive |
| CCCCCCCCCCCO |  | inactive |
| Cc1cn([C@H]2C[C@H](N=[N+]=[N-])[C@@H](CO)O2)c(=O)[nH]c1=O |  | inactive |
| CN1C(=O)N(c2ccccc2Br)Cc2cnc(Nc3ccc4c(c3)OCC(CO)O4)nc21 (stereo not given) | 5.91 µM (active) |  |
| Oc1ccc2ccccc2c1 |  | inactive |
